Several values for one entry are separate records, joined by “and”; a condition that tells them apart may be missing. Equal entries are not always repeated. Out of some 260,000 compounds screened, about 1,500 (0.58%) were called active. Not shown: some 5% with an inconclusive outcome.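 The calls were made as follows: active = inhibition above a set limit at one or more doses, reproduced on every date tested; inconclusive = results disagree between test dates, or hit never tested in dose response; inactive = the rest.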 A selection follows. Measured potencies and affinities stand elsewhere.
biological target: Virion infectivity factor (Human immunodeficiency virus type 1 group M subtype B (isolate BH10)) + Virion infectivity factor (Human immunodeficiency virus type 1 group M subtype B (isolate BRU/LAI)) + Virion infectivity factor (Human immunodeficiency virus type 1 group M subtype B (isolate PCV12)) + Virion infectivity factor (Human immunodeficiency virus type 1 group M subtype B (isolate HXB2)) + DNA dC->dU-editing enzyme APOBEC-3G (Homo sapiens) (UniProt P69720+P69721+P69722+P69723+Q9HC16); experiment: inhibitors of Vif binding to APOBEC3G peptide, primary screen, biochemical, TR-FRET, GST-Vif 1-94, biotin-A3G peptide, dose response retest (AID 1117319); settings: stronger effect = higher value;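 also: Vif residues 1-94 fused to GST binding biotinylated APOBEC3G peptide 110-148; 0% = full assay without inhibitor and 100% = GST in place of GST-Vif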

inhibition, inactive:
Cc1oc(/N=C/c2ccc(O)cc2O)c(C#N)c1C -3.01%, Cc1oc(/N=C/c2ccccc2O)c(C#N)c1C 6.98%, Clc1cccc(C2=NOC(c3nnc(-c4ccccc4)o3)C2)c1 (stereo unspecified) -9.96%, Cc1cc(C)c(OCCNC(=O)c2ccccc2Sc2ccccc2C#N)c(C)c1 -2.47%, CC(=O)Oc1ccc(N2C(=O)C3C4C=CC(O4)C3C2=O)cc1 (stereo unspecified) -0.5%, O=C(O)CSc1c2c(nc3cc(C(=O)N4CCCC4)ccc13)CCCC2 4.71%, CCC(C)NC(=O)c1ccc2c(SCC(=O)O)c3c(nc2c1)CCCC3 (stereo unspecified) 7.55%, CCCN(C(=O)c1ccc2c(SCC(=O)O)c3c(nc2c1)CCC3)c1cccc(C)c1 18.7%, CCOC(=O)C1CCN(C(=O)c2ccc3c(SCC(=O)O)c4c(nc3c2)CCCC4)CC1 -8.86%, COc1cccc(/C=C2\SC(=S)N(CC(=O)N(C)C3CCS(=O)(=O)C3)C2=O)c1 (stereo unspecified) 3.59%, Cc1c(Cl)cccc1Nc1nc(N)nc(CSC(=S)N2CCOCC2)n1 0.88%, NS(=O)(=O)c1ccc(CCNS(=O)(=O)c2ccccc2)cc1 22.8%, O=C(CSc1ccc2nnc(-c3ccncc3)n2n1)Nc1nccs1 -1.26%, O=S(=O)(NCCN1CCCC1)c1ccc(C(F)(F)F)cc1 1.25%, Cc1cc(-c2ccccc2)[nH]c(=O)c1C#N -1.26%, N#Cc1c(-c2cccc(Br)c2)cc(-c2ccco2)[nH]c1=O 15.1%, COc1ccc(-c2cc(C(F)(F)F)c(C#N)c(=O)[nH]2)cc1 -2.26%, N#Cc1c(-c2ccccc2)cc(-c2ccccc2)[nH]c1=O -8.66%, COC(=O)c1ccc(NC(=S)N2CCN(Cc3ccccc3)CC2)cc1 10.9%, O=C(c1ccc(COc2ccc3ccccc3c2)o1)N1N=C(C(F)F)CC1(O)C(F)F (stereo unspecified) -0.12%, COc1cc2[nH]c(=S)nc(NCc3ccc(C)cc3)c2cc1OC -6.65%, O=C1C(O)=CC(=C(c2ccccc2)c2ccccc2)c2ccccc21 15.1%, Cc1ccc2c(CC(=O)OCc3csc(C)n3)coc2c1 11.1%, COc1cccc(OC)c1C(=O)OCC(=O)NCC(C)C 14.3%, CCC1(C)N([O-])C(C)=C(c2ccccc2)[N+]1=O (stereo unspecified) 4.55%, CC1(C)N([O-])C2=C(CCCC2)[N+]1=O 4.01%, CCc1ccc(N(C(=O)c2csnn2)C(C(=O)NC(C)(C)C)c2ccccn2)cc1 (stereo unspecified) 0.91%, O=C(c1n[nH]c(=O)c2ccccc12)N1CCN(Cc2ccc3c(c2)OCO3)CC1 4.07%, CCN(CC(=O)Nc1c(F)cccc1F)C(=O)c1ccc(N2CCCC2=O)cc1 -13.8%, Cc1csc(NC(=O)c2cc3ccccc3o2)n1 0.57%, CCOC(=O)c1csc(NC(=O)c2cc3ccccc3o2)n1 0.78%, Cc1ccc(OCC(=O)NCc2ccc3c(c2)OCO3)c([N+](=O)[O-])n1 8.23%, CC(C)C(=O)Nc1nnc(Cc2ccccc2)s1 -2.22%, CNC(=O)CC12CC3CC(CC(C3)C1)C2 6.4%, CCN1CCC(=NNC(=O)c2ccco2)CC1 5.57%, CCOP(=O)(OCC)c1nc(-c2cccc([N+](=O)[O-])c2)oc1N1CCCCC1 5.71%, Cc1cc(C(=O)CSc2nnnn2C)c(C)n1CCc1ccc(F)cc1 15.4%, COc1ccc(CCn2c(C)cc(C(=O)CSc3nnnn3C)c2C)cc1 26.9%, CNC(=O)c1sccc1SCc1c(Cl)cccc1Cl -1.14%, CC1=C(C(=O)OCC(Cl)(Cl)Cl)N2C(=O)C(NC(=O)Cc3ccccc3)C2SC1 (stereo unspecified) 67.2%, Cc1nnc(SCC2=C(C(=O)O)N3C(=O)C(NC(=O)Cc4ccccc4)C3SC2)s1 (stereo unspecified) 7.27%, COc1ccccc1N1CC(C(=O)OCc2nc(N)nc(Nc3ccccc3)n2)CC1=O (stereo unspecified) 15.4%, CC1(C(=O)N2CCOCC2)CCCCC1 -0.21%, Cc1cc(C)cc(OCC(=O)Nc2cc(C)on2)c1 0.63%, CCn1c(CNC(=O)c2cccc(C)c2)nnc1SCC(=O)NC1=NCCS1 -12%, CCOC(=O)N1CCN(C(=O)COc2ccc(S(=O)(=O)NC(C)C)cc2)CC1 -4.61%, CCCNS(=O)(=O)c1ccc(OCC(=O)N2CCC(C(=O)OCC)CC2)cc1 -4.14%, O=C(Nc1ccc2c(c1)OCCO2)c1ccc(Cl)cc1 -3.98%, CC(=O)c1cc2c(cc1NC(=O)c1cccc(S(=O)(=O)N3CCN(C)CC3)c1)OCO2 -12.7%, C/C(=N\NC(=O)c1ccc(=O)[nH]n1)c1cccnc1 3.66%, COc1ccc(-c2csc(COC(=O)C(C)(C)C)n2)cc1 -3.51%, CC(C)(C)C(=O)OCc1nc(-c2ccc(Cl)cc2)cs1 -5.87%, N#C/C(=C\c1ccc(-c2cccc([N+](=O)[O-])c2)o1)C(=O)Nc1nc(-c2cccs2)cs1 3.46%, Cc1cccc(NC(=O)CN(C)S(=O)(=O)c2cccc3cccnc23)c1 2.4%, Cc1cc(C#N)c(C)c(SCc2[nH]nc3c2C(c2ccccc2)C(C#N)=C(N)O3)n1 (stereo unspecified) 7.14%, COC(=O)c1ccccc1NC(=O)CN1CCC(C)CC1 26.5%, Cc1c(NC2=C(Cl)C(=O)N(c3ccccc3)C2=O)c(=O)n(-c2ccccc2)n1C 6.24%, COCCN(C(=O)COC(=O)CSc1cc(C)ccc1C)c1c(N)n(Cc2ccccc2)c(=O)[nH]c1=O -5.52%, CC(=O)Nc1ccc2c(c1)OCCOCCOc1cc(NC(C)=O)ccc1OCCOCCOCCO2 30.1%, CC(=O)Nc1ccc2c(c1)OCCO2 -3.04%, COc1ccc(-n2cccc2/C=C/[N+](=O)[O-])cc1 20.8%, O=C(O)c1cccc(-n2cccc2C=C2C(=O)c3ccccc3C2=O)c1 29.9%, CC(C)[C@H](NC(=O)OCc1ccccc1)C(=O)OCC(=O)N1CCN(c2ccc(F)cc2)CC1 -1.08%, CCNc1nc(ON=C(C)C)nc(N(C)C)n1 -7.57%, CCC(C)NC(=O)c1ccc(CSCc2ccccc2Cl)o1 (stereo unspecified) 2.45%, COc1ccc(OC)c(Nc2nc(-c3cccs3)cs2)c1 3.68%, COc1ccc(OC)c(Nc2nc(-c3sc(N)nc3C)cs2)c1 7.55%, Cc1ccc(C2/C(=C(\O)c3ccc4c(c3)OCCO4)C(=O)C(=O)N2CC2CCCO2)cc1 (stereo unspecified) -0.97%, COc1ccc(/C(C)=N/NC(=O)CNC(=O)c2cccnc2)c(OC)c1 3.46%, COc1ccc(OC)c(NC(=O)NC2CCCCCCC2)c1 -6.56%, COc1ccccc1C(=O)N1CCCC(c2nc(-c3cc(OC)c(OC)c(OC)c3)no2)C1 (stereo unspecified) -8.18%, CC1=C(C(=O)Nc2ccccc2C)C(c2ccc(C)o2)n2c(s/c(=C/c3ccccc3)c2=O)=N1 (stereo unspecified) 29.2%, CC1=C(C(=O)Nc2ccccc2)C(c2ccc(C)o2)n2c(s/c(=C/c3ccccc3)c2=O)=N1 (stereo unspecified) 12.7%, CCOC(=O)C1=C(c2ccccc2)N=c2s/c(=C\c3cccc(O)c3)c(=O)n2C1c1cccs1 (stereo unspecified) -2.23% and -5.42%, CCOC(=O)C1=C(C)N=c2s/c(=C/c3ccccc3)c(=O)n2C1c1ccc(OC)c(OC)c1 (stereo unspecified) 1.78%, COc1ccc(C2C(C(C)=O)=C(C)N=c3s/c(=C\c4ccco4)c(=O)n32)c(OC)c1 (stereo unspecified) 31.2%, CCOC(=O)C1=C(c2ccccc2)N=c2s/c(=C\c3ccc(O)cc3)c(=O)n2C1c1cccs1 (stereo unspecified) -10.4%, COc1cccc(CNC(=O)CSCc2cnn(-c3ccccc3)c2-n2cccc2)c1 2.53% and 7.19%, CC(=O)c1cnc2n(c1=O)CCS2 -2.48%, COc1ccc(C(CC(=O)c2ccc(C)cc2)C(C#N)C#N)cc1OC (stereo unspecified) -6.99%, O=C(O)CCCNC(=O)OCc1ccccc1 -2.72%, CC1CCN(S(=O)(=O)c2ccc(S(=O)(=O)NCC3COCCO3)cc2)CC1 (stereo unspecified) 8.23%, CCNS(=O)(=O)c1ccc(CCC(=O)O)cc1 -1.11%, CCN(CC)S(=O)(=O)c1ccc(N2CC(C(=O)NCCC3=CCCCC3)CC2=O)cc1 (stereo unspecified) -3.38%, CC(=O)Nc1ccc(S(=O)(=O)N2CCN(c3ccccn3)CC2)cc1 25%, Cc1ccc(S(=O)(=O)N2CCN(Cc3ccccn3)CC2)cc1 0.21%, O=C(O)/C(=C\c1cn(-c2ccccc2)nc1-c1cccnc1)NC(=O)c1ccccc1 -1.44%, Cc1cccc(OCc2n[nH]c(=S)n2-c2ccccc2)c1 1.89%, Cc1ccc(OCc2n[nH]c(=S)n2-c2ccccc2)cc1C -3.72%, O=C(CN1CCN(C(=O)c2ccccc2)CC1)Nc1cc(S(=O)(=O)N2CCCC2)ccc1Cl -24.1%, COC(=O)C1=C(C)NC(C)=C(C(=O)OC)C1C(=O)OCc1nc2cc(C(=O)OC)ccc2c(=O)[nH]1 -5.82%

Reference: PubChem BioAssay AID1117319 (Southern Research Institute, 2015)
